Test results as given in the supplement of paper PMC10849652.
The full data set covers some 7,900 targets. This sample favours those with a hit. About 0.6% of all pairs of compound and target were hits.

Experiments:
Experiment in all cases: log2 fold change, soluble protein after heating vs DMSO (PISA); higher = thermal stabilisation; K562 cells, 10 uM, 30 min; active = over 0.2 and 3.5 SD of the protein, either way, in both replicates (recomputed)
[1] = compound: CC[C@@H]1C(=O)N(C)c2cnc(Nc3ccc(C(=O)NC4CCN(C)CC4)cc3OC)nc2N1C1CCCC1
Outline: (§1)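 Soluble protein was quantified by TMTpro 16plex LC-MS/MS after channel sums were equalised. It was obtained as the supernatant after 21,000xg for 90 min from pooled aliquots of K562 cells (2×10^6 cells/mL, 10 μM compound, 30 min) heated for 3 min across 48°C-58°C and extracted in PBS with 0.5% NP-40 at 4°C. Thermal stability values are relative to control samples and come from duplicates. They are given as log2 fold changes.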

[2] = compound: CC[C@@H]1C(=O)N(C)c2cnc(Nc3ccc(C(=O)N[C@H]4CC[C@H](N5CCN(CC6CC6)CC5)CC4)cc3OC)nc2N1C(C)C [volasertib]
Outline: as §1

[3] = compound: CC[C@H](C)N1C=C(C2=C(C=C(C=C21)C3=CN=C(C=C3)N4CCNCC4)C(=O)NCC5=C(C=C(NC5=O)C)C)C
Outline: as §1

[4] = compound: CC[C@H](C)[C@@H](C(=O)N[C@@H]([C@@H](C)O)C(=O)N[C@@H](CC(C)C)C(=O)[C@]1(CO1)C)NC(=O)[C@H]([C@@H](C)CC)N(C)C(=O)C [epoxomicin]
Outline: as §1

[5] = compound: CCn1c(C(=O)N(C2CC2)C2CC2)cc2c3c(ncn3C)c(Nc3cc(C)n(C)n3)nc21
Outline: as §1

[6] = compound: CCn1cc(-c2ccnc3[nH]c(-c4cccc(CN(C)C)c4)cc23)c(-c2ccc(NC(=O)N(C)C)cc2)n1
Outline: as §1

[7] = compound: CN(C)CC(=O)Nc1ccc2[nH]c(=O)c3ccccc3c2c1
Outline: as §1

[8] = compound: CN(CCOC1=CC=C(C=C1)C[C@H]2C(=O)NC(=O)S2)C3=CC=CC=N3 (racemic) [rosiglitazone]
Outline: as §1

[9] = compound: CN1C2=C(C3=C1C(=O)N(N=C3)CC4=CC(=CC=C4)N)SC(=C2)S(=O)C
Outline: as §1

[10] = compound: CN1CCC(CNc2ccc3ncc(-c4cccc(OC(F)(F)F)c4)n3n2)CC1
Outline: as §1

[11] = compound: CN1CCN(CCOc2cc(OC3CCOCC3)c3c(Nc4c(Cl)ccc5c4OCO5)ncnc3c2)CC1 [saracatinib]
Outline: as §1

[12] = compound: CN1CCN(c2nc(C3=C(c4c[nH]c5ccccc45)C(=O)NC3=O)c3ccccc3n2)CC1 [sotrastaurin]
Outline: as §1

[13] = compound: CN1CC[C@H](c2c(O)cc(O)c3c(=O)cc(-c4ccccc4Cl)oc23)[C@H](O)C1 [alvocidib]
Outline: as §1

[14] = compound: CN1CCc2c(c3ccccc3n2Cc2ccc(C(=O)NO)cc2)C1 [Tubastatin A]
Outline: as §1

[15] = compound: CNC(=O)C1=CC=CC=C1NC2=NC(=NC=C2Cl)NC3=C(C=C(C=C3)N4CCOCC4)OC
Outline: as §1

[16] = compound: CNC(=O)c1ccc(Nc2ncc(C(F)(F)F)c(NCc3nccnc3N(C)S(C)(=O)=O)n2)cc1 [defactinib]
Outline: as §1

[17] = compound: CNCc1ccc(-c2[nH]c3cc(F)cc4c3c2CCNC4=O)cc1 [rucaparib]
Outline: as §1

[18] = compound: CNc1nc(-c2ccc3c(N)n[nH]c3c2)cc(N2C[C@@H](C(=O)NC3CCCCC3)CC[C@H]2C)n1
Outline: as §1

[19] = compound: COC(=O)N[C@@H](C)CNc1nccc(-c2cn(C(C)C)nc2-c2cc(Cl)cc(NS(C)(=O)=O)c2F)n1 [encorafenib]
Outline: as §1

[20] = compound: COC(=O)[C@H](CCSC)NC(=O)C1=C(C=C(C=C1)NC[C@H](CS)N)C2=CC=CC=C2
Outline: as §1

Measured: log2 fold change

BCLAF1 (UniProt Q9NYF8)
inactive: [1] -0.089 | [2] -0.08 | [3] 0.024 | [4] -0.027 | [5] -0.016 | [6] -0.002 | [7] 0.099 | [8] 0.018 | [9] -0.015 | [10] 0.024 | [11] -0.033 | [12] 0.039 | [13] -0.271 | [14] 0.184 | [15] -0.275 | [16] -0.382 | [17] 0.017 | [18] -0.057 | [19] 0.013 | [20] -0.028

APH1A (UniProt Q96BI3)
Sequence of UniProt Q96BI3 (Q96BI3 whole entry, looked up): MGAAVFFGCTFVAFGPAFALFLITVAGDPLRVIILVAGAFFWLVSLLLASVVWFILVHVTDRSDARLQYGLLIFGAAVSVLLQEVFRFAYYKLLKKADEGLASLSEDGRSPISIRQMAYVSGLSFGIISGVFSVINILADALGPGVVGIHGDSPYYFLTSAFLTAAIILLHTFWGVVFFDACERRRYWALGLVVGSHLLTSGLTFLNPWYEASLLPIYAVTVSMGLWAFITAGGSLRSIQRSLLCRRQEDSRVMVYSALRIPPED
inactive: [1] -0.023 | [2] 0.031 | [3] 0.004 | [5] -0.019 | [6] 0.026 | [7] 0.19 | [8] -0.183 | [9] 0.034 | [10] 0.03 | [11] 0.025 | [12] 0.131 | [13] 0.073 | [14] 0.097 | [15] -0.047 | [16] -0.089 | [17] 0.002 | [18] -0.01 | [19] 0 | [20] -0.111

ALG14 (UniProt Q96F25)
Sequence of UniProt Q96F25 (Q96F25 whole entry, looked up): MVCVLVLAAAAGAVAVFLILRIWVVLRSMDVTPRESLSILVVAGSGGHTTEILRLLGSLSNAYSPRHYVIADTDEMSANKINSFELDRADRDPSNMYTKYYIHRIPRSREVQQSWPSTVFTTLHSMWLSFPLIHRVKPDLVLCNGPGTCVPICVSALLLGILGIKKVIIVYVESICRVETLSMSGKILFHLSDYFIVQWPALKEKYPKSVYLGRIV
inactive: [1] 0.2 | [2] 0.11 | [3] -0.077 | [4] 0.382 | [5] -0.014 | [6] -0.215 | [7] 0.062 | [8] 0.016 | [9] -0.124 | [10] 0.443 | [11] 0.049 | [13] -0.14 | [14] -0.027 | [15] -0.001 | [16] 0.091 | [17] -0.173 | [18] -0.022 | [19] 0.028 | [20] -0.002

ACTBL2 (UniProt Q562R1)
Sequence of UniProt Q562R1 (Q562R1 whole entry, looked up): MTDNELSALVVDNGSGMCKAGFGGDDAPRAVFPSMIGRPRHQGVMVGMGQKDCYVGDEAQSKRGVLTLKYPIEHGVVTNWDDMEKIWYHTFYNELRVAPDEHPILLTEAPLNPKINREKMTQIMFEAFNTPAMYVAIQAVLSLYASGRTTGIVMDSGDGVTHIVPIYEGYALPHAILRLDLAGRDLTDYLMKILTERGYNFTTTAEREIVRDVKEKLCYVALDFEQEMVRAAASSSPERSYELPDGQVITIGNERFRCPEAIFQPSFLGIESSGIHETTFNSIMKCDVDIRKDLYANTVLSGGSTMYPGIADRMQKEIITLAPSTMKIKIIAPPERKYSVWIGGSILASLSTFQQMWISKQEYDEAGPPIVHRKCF
inactive: [1] -0.121 | [2] 0.153 | [3] -0.133 | [4] -0.1 | [5] 0.05 | [6] 0.162 | [7] -0.3 | [8] 0.07 | [9] 0.011 | [10] 0.065 | [11] -0.054 | [12] 0.179 | [15] 0.158 | [16] 0.432 | [17] -0.711 | [18] 0.035 | [19] 0.239 | [20] 0.15

AHCYL1 (UniProt O43865)
Sequence of UniProt O43865 (O43865 whole entry, looked up): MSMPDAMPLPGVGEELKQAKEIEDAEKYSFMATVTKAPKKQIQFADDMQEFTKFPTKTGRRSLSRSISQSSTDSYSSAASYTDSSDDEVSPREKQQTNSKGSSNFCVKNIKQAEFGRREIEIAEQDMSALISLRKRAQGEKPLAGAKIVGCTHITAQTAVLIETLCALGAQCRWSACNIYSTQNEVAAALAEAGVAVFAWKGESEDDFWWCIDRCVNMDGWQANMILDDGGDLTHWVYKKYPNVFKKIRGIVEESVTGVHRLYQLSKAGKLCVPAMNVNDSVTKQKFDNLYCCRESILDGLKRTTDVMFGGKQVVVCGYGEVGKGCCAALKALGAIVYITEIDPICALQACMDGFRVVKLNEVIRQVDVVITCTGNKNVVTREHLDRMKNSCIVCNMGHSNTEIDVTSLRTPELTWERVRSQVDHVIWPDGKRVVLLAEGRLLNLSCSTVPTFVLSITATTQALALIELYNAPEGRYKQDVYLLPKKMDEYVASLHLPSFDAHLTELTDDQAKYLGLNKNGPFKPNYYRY
inactive: [1] 0.021 | [2] 0.036 | [3] -0.099 | [4] -0.007 | [5] -0.027 | [6] -0.097 | [7] 0.018 | [8] 0.018 | [9] -0.115 | [10] -0.063 | [11] 0.101 | [12] 0.014 | [13] 0.1 | [14] -0.042 | [15] 0.182 | [16] 0.104 | [17] 0.044 | [18] 0.061 | [19] -0.043 | [20] -0.005

ACP1 isoform 2 (UniProt P24666)
Sequence of UniProt P24666 (P24666 whole entry, looked up): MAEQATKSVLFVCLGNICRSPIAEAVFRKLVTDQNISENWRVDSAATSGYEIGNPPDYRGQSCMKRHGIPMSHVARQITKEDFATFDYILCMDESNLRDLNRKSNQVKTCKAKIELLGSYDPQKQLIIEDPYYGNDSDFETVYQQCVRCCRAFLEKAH
inactive: [1] 0.034 | [2] 0.055 | [3] 0.063 | [4] 0.012 | [5] -0.1 | [6] -0.083 | [7] 0.05 | [8] 0.027 | [9] 0.014 | [10] -0.07 | [11] -0.175 | [12] -0.11 | [13] 0.013 | [14] 0.111 | [15] 0.038 | [16] -0.047 | [17] 0.019 | [18] 0.059 | [19] 0.064 | [20] 0.024

APOBEC3G (UniProt Q9HC16)
inactive: [1] 0.267 | [2] -0.008 | [3] 0.051 | [4] -0.146 | [5] 0.006 | [7] -0.148 | [8] -0.115 | [9] 0.025 | [11] 0.046 | [12] 0.023 | [14] -0.045 | [15] -0.093 | [16] -0.097 | [17] 0.152 | [18] -0.121 | [19] -0.263 | [20] 0.038

BRD3 (UniProt Q15059)
Sequence of UniProt Q15059 (Q15059 whole entry, looked up): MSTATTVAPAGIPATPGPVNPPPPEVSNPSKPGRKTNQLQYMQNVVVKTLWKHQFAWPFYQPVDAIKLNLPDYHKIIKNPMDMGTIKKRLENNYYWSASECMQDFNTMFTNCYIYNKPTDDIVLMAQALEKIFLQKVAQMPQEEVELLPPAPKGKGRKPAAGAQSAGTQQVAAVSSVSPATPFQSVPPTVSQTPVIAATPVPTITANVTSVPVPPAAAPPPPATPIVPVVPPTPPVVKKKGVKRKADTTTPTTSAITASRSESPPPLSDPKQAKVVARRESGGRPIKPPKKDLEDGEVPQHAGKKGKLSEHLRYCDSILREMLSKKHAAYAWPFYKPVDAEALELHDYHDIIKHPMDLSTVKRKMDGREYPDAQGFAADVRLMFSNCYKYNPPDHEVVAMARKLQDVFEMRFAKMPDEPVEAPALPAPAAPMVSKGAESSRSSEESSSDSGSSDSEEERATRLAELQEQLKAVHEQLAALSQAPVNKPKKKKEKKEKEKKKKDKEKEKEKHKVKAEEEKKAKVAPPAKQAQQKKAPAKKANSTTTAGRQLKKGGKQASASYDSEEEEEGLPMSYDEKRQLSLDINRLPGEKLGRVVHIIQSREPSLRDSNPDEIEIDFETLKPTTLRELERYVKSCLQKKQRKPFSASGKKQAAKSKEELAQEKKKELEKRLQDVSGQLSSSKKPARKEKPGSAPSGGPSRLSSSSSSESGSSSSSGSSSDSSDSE
active: [1] 1.63 | [2] 1.46 | [6] 0.681 | [14] -0.571
inactive: [3] -0.088 | [5] -0.065 | [7] 0.073 | [8] 0.019 | [9] -0.143 | [10] 0.106 | [11] 0.093 | [12] -0.116 | [13] -0.076 | [15] 0.011 | [16] -0.319 | [17] -0.083 | [18] 0.325 | [19] 0.086 | [20] -0.128

ACSM3 (UniProt Q53FZ2)
Sequence of UniProt Q53FZ2 (Q53FZ2 whole entry, looked up): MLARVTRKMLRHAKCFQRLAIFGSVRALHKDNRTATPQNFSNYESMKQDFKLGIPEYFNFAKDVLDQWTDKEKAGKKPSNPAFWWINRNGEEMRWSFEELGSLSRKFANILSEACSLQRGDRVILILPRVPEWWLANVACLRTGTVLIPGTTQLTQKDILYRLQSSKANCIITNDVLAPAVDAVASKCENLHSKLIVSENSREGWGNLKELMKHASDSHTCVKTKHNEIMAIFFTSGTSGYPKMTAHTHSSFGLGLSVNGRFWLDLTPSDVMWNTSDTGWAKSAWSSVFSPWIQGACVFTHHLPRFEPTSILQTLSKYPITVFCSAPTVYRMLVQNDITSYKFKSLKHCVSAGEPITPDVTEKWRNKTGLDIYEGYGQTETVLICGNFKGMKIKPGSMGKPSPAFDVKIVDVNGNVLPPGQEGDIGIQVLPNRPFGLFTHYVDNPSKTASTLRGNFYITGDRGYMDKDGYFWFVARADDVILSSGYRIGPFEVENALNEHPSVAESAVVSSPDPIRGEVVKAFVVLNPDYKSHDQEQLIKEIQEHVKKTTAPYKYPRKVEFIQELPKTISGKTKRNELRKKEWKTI
inactive: [1] 0.021 | [2] -0.092 | [3] 0.062 | [4] 0.146 | [5] -0.03 | [6] -0.02 | [7] 0.154 | [8] 0.046 | [9] -0.099 | [10] -0.145 | [11] 0.031 | [12] 0.018 | [13] -0.021 | [14] 0.009 | [15] 0.053 | [16] -0.148 | [17] 0.142 | [18] -0.09 | [19] 0.021 | [20] -0.064

ANK2 (UniProt Q01484)
inactive: [1] 0.049 | [2] -0.071 | [3] -0.003 | [5] -0.1 | [6] 0.122 | [7] -0.018 | [8] 0.03 | [9] -0.128 | [10] -0.223 | [11] 0.24 | [12] 0.05 | [13] -0.013 | [14] -0.122 | [15] 0.05 | [16] -0.057 | [17] -0.019 | [18] -0.095 | [19] -0.106 | [20] -0.041

ALKBH4 (UniProt Q9NXW9)
Sequence of UniProt Q9NXW9 (Q9NXW9 whole entry, looked up): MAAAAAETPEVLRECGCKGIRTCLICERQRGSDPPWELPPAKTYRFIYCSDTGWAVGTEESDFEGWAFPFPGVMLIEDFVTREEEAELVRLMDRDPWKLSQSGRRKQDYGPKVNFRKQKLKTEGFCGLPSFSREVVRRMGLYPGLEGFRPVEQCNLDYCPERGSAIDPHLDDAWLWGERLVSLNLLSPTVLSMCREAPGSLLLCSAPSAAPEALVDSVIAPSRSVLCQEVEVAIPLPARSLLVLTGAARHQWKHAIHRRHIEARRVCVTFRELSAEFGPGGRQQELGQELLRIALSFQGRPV
inactive: [1] -0.064 | [2] -0.263 | [4] 0.117 | [5] -0.02 | [6] -0.023 | [7] 0.056 | [8] 0.037 | [9] -0.077 | [10] -0.082 | [11] -0.072 | [12] -0.106 | [13] -0.227 | [14] 0.086 | [15] 0.198 | [16] -0.056 | [17] 0.07 | [18] 0.03 | [19] 0.074 | [20] 0.071

AP4S1 (UniProt Q9Y587)
Sequence of UniProt Q9Y587 (Q9Y587 whole entry, looked up): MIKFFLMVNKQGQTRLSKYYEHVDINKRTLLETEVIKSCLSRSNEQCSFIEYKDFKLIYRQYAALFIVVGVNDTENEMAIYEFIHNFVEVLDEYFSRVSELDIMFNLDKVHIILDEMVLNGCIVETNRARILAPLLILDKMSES
inactive: [1] -0.117 | [2] -0.321 | [3] 0.059 | [4] -0.006 | [5] -0.056 | [7] 0.027 | [8] 0.024 | [9] 0.078 | [11] -0.08 | [12] -0.117 | [13] -0.099 | [15] -0.05 | [16] 0.059 | [17] 0.039 | [18] -0.072 | [19] 0.073 | [20] 0.008

AGPAT3 isoform 3 (UniProt Q9NRZ7)
active: [2] -0.211
inactive: [1] -0.095 | [3] 0.017 | [4] 0.02 | [5] 0.004 | [6] -0.082 | [7] 0.012 | [8] 0.011 | [9] -0.069 | [10] 0.001 | [11] 0.01 | [12] -0.084 | [13] -0.061 | [14] 0.019 | [15] 0.012 | [16] -0.037 | [17] -0.036 | [18] -0.045 | [19] -0.001 | [20] 0.008

AARSD1 (UniProt Q9BTE6)
Sequence of UniProt Q9BTE6 (Q9BTE6 whole entry, looked up): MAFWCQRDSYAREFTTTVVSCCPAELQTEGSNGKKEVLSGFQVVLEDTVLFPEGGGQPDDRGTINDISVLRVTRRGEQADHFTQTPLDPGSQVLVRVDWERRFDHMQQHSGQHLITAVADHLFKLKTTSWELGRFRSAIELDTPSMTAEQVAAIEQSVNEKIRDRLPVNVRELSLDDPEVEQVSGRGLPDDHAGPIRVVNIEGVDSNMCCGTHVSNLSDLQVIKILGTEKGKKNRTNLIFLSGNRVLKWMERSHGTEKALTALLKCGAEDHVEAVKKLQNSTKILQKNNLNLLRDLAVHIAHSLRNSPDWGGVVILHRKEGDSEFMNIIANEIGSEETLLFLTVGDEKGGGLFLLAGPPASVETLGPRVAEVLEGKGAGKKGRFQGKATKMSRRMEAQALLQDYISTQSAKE
inactive: [1] -0.042 | [2] -0.227 | [3] -0.121 | [5] -0.046 | [8] 0.085 | [9] 0.283 | [11] 0.008 | [13] -0.15 | [15] 0.08 | [17] 0.014 | [18] 0.165 | [19] -0.042

ASH2L (UniProt Q9UBL3)
Sequence of UniProt Q9UBL3 (Q9UBL3 whole entry, looked up): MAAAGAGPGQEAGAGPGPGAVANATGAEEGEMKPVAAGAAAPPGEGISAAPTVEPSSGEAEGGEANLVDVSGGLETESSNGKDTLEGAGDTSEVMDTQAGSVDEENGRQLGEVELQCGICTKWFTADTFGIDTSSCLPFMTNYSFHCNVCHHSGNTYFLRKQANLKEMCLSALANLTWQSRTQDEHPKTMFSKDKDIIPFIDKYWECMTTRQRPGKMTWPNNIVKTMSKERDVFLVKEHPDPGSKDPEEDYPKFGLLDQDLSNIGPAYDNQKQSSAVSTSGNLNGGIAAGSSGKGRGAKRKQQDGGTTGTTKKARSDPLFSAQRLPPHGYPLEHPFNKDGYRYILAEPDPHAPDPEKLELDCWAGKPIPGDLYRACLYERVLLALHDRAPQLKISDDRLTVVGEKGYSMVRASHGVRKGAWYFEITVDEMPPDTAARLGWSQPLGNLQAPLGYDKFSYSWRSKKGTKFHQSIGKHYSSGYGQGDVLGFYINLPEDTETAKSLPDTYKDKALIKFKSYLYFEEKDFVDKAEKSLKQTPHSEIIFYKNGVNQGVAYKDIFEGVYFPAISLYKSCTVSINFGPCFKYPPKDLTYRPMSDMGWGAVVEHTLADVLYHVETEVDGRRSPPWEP
inactive: [1] -0.117 | [3] 0.079 | [4] 0.041 | [5] -0.017 | [6] -0.012 | [7] -0.003 | [8] -0.004 | [9] 0.001 | [10] -0.012 | [11] 0.023 | [12] -0.025 | [13] -0.035 | [14] 0.052 | [15] 0.023 | [16] -0.12 | [17] 0.012 | [18] -0.036 | [19] 0.037 | [20] -0.009
active: [2] -0.327

ARHGAP4 isoform 2 (UniProt P98171)
active: [9] 0.757
inactive: [1] -0.044 | [2] -0.112 | [3] 0.048 | [5] -0.048 | [7] 0.036 | [8] 0.293 | [11] -0.094 | [12] 0.115 | [13] 0.089 | [14] -0.172 | [15] -0.096 | [16] 0.22 | [17] -0.062 | [18] -0.139 | [19] 0.047 | [20] 0.097

AFG1L (UniProt Q8WV93)
Sequence of UniProt Q8WV93 (Q8WV93 whole entry, looked up): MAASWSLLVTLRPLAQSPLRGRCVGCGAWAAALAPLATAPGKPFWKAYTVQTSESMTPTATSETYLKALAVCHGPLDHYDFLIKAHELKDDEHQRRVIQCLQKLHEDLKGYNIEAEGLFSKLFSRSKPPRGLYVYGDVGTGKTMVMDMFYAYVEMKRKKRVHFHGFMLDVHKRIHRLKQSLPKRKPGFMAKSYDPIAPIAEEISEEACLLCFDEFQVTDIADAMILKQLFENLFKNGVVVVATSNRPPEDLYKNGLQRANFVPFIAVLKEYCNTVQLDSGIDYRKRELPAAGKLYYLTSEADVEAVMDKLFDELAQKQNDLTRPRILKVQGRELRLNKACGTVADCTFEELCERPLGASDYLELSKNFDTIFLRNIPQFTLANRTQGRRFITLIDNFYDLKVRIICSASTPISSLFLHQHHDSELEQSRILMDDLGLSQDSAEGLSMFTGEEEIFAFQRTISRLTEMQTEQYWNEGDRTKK
inactive: [1] 0.047 | [2] -0.223 | [3] 0.207 | [4] 0.035 | [5] 0.017 | [7] 0.063 | [8] 0.021 | [9] -0.122 | [11] -0.038 | [12] -0.075 | [13] -0.195 | [14] -0.204 | [15] -0.011 | [16] -0.131 | [17] -0.057 | [18] 0.002 | [19] 0.025 | [20] 0.088
